Compound activity as filed in PubChem.
A549 tox: counter-screen for Nrf2 inhibitors: cytotoxicity in A549 cells; AID 504648; A549 ARE-Fluc cells, CellTiter-Fluor viability, 18-24 h; hit rate 0.16% among 390,000; Potency, µM (highest dose often 46 µM), hits mostly inhibitors
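A549 ARE-Fluc cells in 5% FBS OPTI-MEM, 5000 cells/well, rested 2 h then exposed to compounds in concentration-response for 18-24 h at 37 °C. Viability by CellTiter-Fluor fluorescence (Ex 405/Em 525) after 30 min; luciferase luminescence (BugLite, 15 min, RT) read afterwards.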
KB-3-1 cytotox: kills parental KB-3-1 adenocarcinoma cells | AID 1347075 | hit rate 1.4% among 400,000 | KB-3-1 viability, CellTiter-Glo ATP luminescence, 72 h | Potency, µM (highest dose often 46.1 µM), most hits filed as cytotoxic; also: nearly all actives have a fitted effect of over 60% in size
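72 h, 37 °C compound treatment of KB-3-1 parental cells; CellTiter-Glo added, 10 min, luminescence read. Data corrected against DMSO-only plates and normalized before curve fitting.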
Nrf2 block: blocks Nrf2 signaling; Potency, µM (highest dose often 46 µM), usual class: inhibitors; hit rate 2.1% among 360,000; A549 ARE-Fluc reporter, luciferase luminescence, 18-24 h; AID 504444; also: nearly all actives have a fitted effect of over 60% in size
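A549 ARE_Fluc cells, 5000/well, 5% FBS OPTI-MEM; compounds in dose-response, 18-24 h at 37 °C/5% CO2; CellTiter-Fluor viability read (Ex 405/Em 525), then BugLite luciferase luminescence = Nrf2 activity.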
PI4K2A block: blocks human PI4K2A kinase activity; purified PI4K2A, ADP-Glo luminescence, 1 h; hits give low values; activity change, negative = inhibition, % at 76.9 µM; hit rate 0.13% among 420,000; AID 1346378; in the data active = activity change below about -50%; inconclusive = mostly about -30% to -49%
Target sequence (Q9BTU6 whole entry, looked up): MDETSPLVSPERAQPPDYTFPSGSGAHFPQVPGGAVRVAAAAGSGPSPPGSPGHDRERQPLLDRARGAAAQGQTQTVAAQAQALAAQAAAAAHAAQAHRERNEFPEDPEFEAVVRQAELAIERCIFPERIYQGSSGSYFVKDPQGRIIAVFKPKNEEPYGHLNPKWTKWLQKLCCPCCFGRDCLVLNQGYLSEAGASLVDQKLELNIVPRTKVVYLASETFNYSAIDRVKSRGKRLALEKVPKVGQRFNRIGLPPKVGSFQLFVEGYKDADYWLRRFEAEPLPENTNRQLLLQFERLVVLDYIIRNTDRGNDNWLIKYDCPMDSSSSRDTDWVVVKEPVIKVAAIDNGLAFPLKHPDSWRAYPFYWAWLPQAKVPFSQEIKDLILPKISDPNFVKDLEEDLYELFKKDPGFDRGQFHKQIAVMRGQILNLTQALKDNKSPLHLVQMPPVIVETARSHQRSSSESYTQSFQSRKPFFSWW
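In this quantitative HTS, ADP production by PI4K2A was quantified luminescently after 1 h at ambient temperature; 100 microM adenosine served as plate-quality control.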
KB-V1 MDR tox: KB-V1 MDR subline cytotoxicity. KB-V1 MDR cells viability, CellTiter-Glo, 72 h. Potency, µM (doses to about 46.1 µM), actives largely listed as cytotoxic. hit rate 3.4% among 400,000. AID 1347076; also: nearly all actives have a fitted effect of over 60% in size
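Potencies derive from concentration-effect curves fitted to normalized luminescence (CellTiter-Glo) of KB-V1 cells treated for 72 h at 37 degrees C in phenol-red-free DMEM containing 10% FBS.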
Giardia kill: Giardia lamblia killing | hit rate 0.15% among 340,000 | AID 540267 | activity change, % at 7.66 µM, hits read low | Giardia lamblia trophozoite viability; in the data active = activity change below about -80%; inconclusive = between about -30% and that limit;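 also: parasites exposed to compound for two days anaerobically before the ATP read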
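Viability, read as ATP luminescence: trophozoites at 100 cells/well, compound added, 48 hrs anaerobic at 37 deg C, then 15-30 min room-temperature development before reading.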
Each line names hits and unclear results; the compound was inactive in the other large screens. Rows were chosen to be rich in hits. Some 5.7% of all compounds tested hit in one or more screens of this group. Unless noted, calls follow the shape of the dose curve; as a rule, active = well fitted curve in the direction sought with a large enough effect; inconclusive = small, poorly fitted or top-dose-only effect, or another doubt; inactive = no such curve, though single readings can be large; an effect the other way counts as inactive or inconclusive.

COc1ccc(CN(C(=O)c2nsc(Cl)c2Cl)C(C(=O)NC2CCCCC2)c2ccc(OC)cc2)cc1 (centres undefined)	A549 tox inconclusive, Nrf2 block inconclusive, KB-V1 MDR tox 20.6µM
CCCOc1ccc(/C=N/NC(=O)CSCc2ccc([N+](=O)[O-])cc2)cc1OCC	KB-V1 MDR tox 16.4µM
COc1ccc(CCC[C@H](CCC(=O)N(c2ccccc2)c2ccccc2)CCc2ccccc2)cc1	none (no result: A549 tox, KB-3-1 cytotox, Nrf2 block, KB-V1 MDR tox, Giardia kill)
O=C(NCC(=O)N(CC1CCCO1)C1(C(=O)NC2CCCCC2)CCCCC1)c1ccccc1 (centres undefined)	KB-V1 MDR tox 3.3µM
Cc1ccc(-c2nnn(CC(=O)N(Cc3cccs3)C(C(=O)NC3CCCC3)c3ccncc3)n2)cc1 (centres undefined)	Nrf2 block 6.5µM
O=c1[nH]c(CSc2nc3ccccc3[nH]2)nc2c1cnn2-c1ccccc1	Nrf2 block 14.6µM, KB-V1 MDR tox 10.3µM
CC(C)n1ncc2c(C(=O)Nc3cccc(C#N)c3)cc(C3CC3)nc21	A549 tox inconclusive, KB-3-1 cytotox inconclusive, Nrf2 block inconclusive
CCC1CSC(Nc2ccc(C(=O)/C=C/c3ccc(Oc4ccccc4)cc3)cc2)=N1 (centres undefined)	KB-3-1 cytotox inconclusive, Nrf2 block inconclusive, KB-V1 MDR tox 18µM
Cc1n[nH]c(C)c1CCc1nc2c3ccccc3nc(SCC(=O)Nc3ccccc3F)n2n1	A549 tox inconclusive, Nrf2 block inconclusive
CCOc1ccc(N(C)S(=O)(=O)c2ccc(C)c(C(=O)NCc3ccccc3OC)c2)cc1	KB-3-1 cytotox inconclusive, Nrf2 block 23µM, KB-V1 MDR tox inconclusive
O=C(c1cn(Cc2ccccc2)nc1-c1ccccc1)N1CCN(c2ccccn2)CC1	KB-3-1 cytotox 10µM, Nrf2 block inconclusive, KB-V1 MDR tox inconclusive
O=S(=O)(c1ccc2c(c1)OCCO2)N1CCN(S(=O)(=O)c2cccc(Cl)c2F)CC1	none (no result: KB-3-1 cytotox, PI4K2A block, KB-V1 MDR tox, Giardia kill)
COc1ccc(NC(=O)Cn2c3ccc(OC)cc3c3nc4n(c(=O)c32)CCS4)cc1	Nrf2 block 23µM, KB-V1 MDR tox inconclusive
CC1CCN(C(=O)N2c3ccccc3Sc3ccccc32)CC1	KB-3-1 cytotox inconclusive, KB-V1 MDR tox inconclusive (no result: Nrf2 block)
COc1ccc(CCNC(=O)COc2ccc(N(C)S(=O)(=O)c3ccc(C)cc3)cc2)cc1OC	Nrf2 block 26µM
COc1ccc(CNC(=O)CCSc2ccc(F)cc2)cc1OC	none
O=C1COc2ccccc2C(c2nnnn2Cc2ccccc2)N1Cc1cccs1 (centres undefined)	none (no result: A549 tox, KB-3-1 cytotox, Nrf2 block, KB-V1 MDR tox, Giardia kill)
NC(=S)NN=C1c2cc(Cl)ccc2-c2c1cc(Cl)cc2[N+](=O)[O-]	A549 tox inconclusive, KB-3-1 cytotox 6.5µM, Nrf2 block inconclusive, KB-V1 MDR tox 15µM
COc1ccccc1CCNC(=O)c1ccc(NC(=O)N2CC(C)Sc3ccccc32)cc1 (centres undefined)	Nrf2 block 20.6µM (no result: Giardia kill)
CC[C@H](C)[C@H](N)C(=O)O	none (no result: A549 tox, KB-3-1 cytotox, Nrf2 block, KB-V1 MDR tox, Giardia kill)
Cn1nc(C(=O)NCc2ccccc2)c2ccccc2c1=O	none
COc1cccc(CNC(=O)c2c(C)nn(-c3cccc(C)c3)c2-n2cccc2)c1	KB-3-1 cytotox inconclusive, Nrf2 block inconclusive, KB-V1 MDR tox inconclusive (no result: Giardia kill)
c1ccc(-c2csc3ncnc(N4CCc5ccccc5C4)c23)cc1	KB-3-1 cytotox inconclusive, KB-V1 MDR tox 16µM
C=CCNC(=O)CN(C(=O)Cc1cccc(OC(F)(F)F)c1)c1cccc(Br)c1	none (no result: A549 tox, KB-3-1 cytotox, Nrf2 block, KB-V1 MDR tox, Giardia kill)
COCCn1c(SCC(=O)N2CC(=O)Nc3ccccc32)nc2ccccc2c1=O	none
COC(=O)c1sc2cccc(F)c2c1S(=O)(=O)N1CCN(c2ccc(F)cc2)CC1	Nrf2 block inconclusive (no result: Giardia kill)
CCOC(=O)C1(Cc2ccc(Cl)cc2)CCN(Cc2nccn2CC)CC1	none
COc1ccc(CC(=O)Nc2sc3c(c2C(=O)Nc2c(C)cccc2C)CCCCC3)cc1	KB-3-1 cytotox inconclusive, KB-V1 MDR tox inconclusive (no result: Giardia kill)
Cc1nonc1C(=O)N/N=C/c1ccc(O)c(O)c1	PI4K2A block -62
CSCCC1NC2(C(=O)Nc3c(Cl)cccc32)[C@@H]2C(=O)N(C3CCCC3)C(=O)[C@H]12 (some centres undefined)	none
CCCN1C(=O)C(=O)N(CC(=O)c2cc(C)n(C3CC3)c2C)C1=O	KB-3-1 cytotox inconclusive, KB-V1 MDR tox 20.6µM
Ic1ccc(/C=C2\C=Cc3ccccc32)cc1	none (no result: A549 tox, Nrf2 block, PI4K2A block, Giardia kill)
Cc1ccc(CNC(=O)CCCc2ccccc2)cc1	none
C=CC(C)(C)c1[nH]cnc1/C=C1\NC(=O)C(C(C)C)NC1=O (centres undefined)	KB-3-1 cytotox 5.8µM
O=C(c1cc(-c2ccccc2)nc2ccccc12)N1CCN(c2ccccn2)CC1	KB-3-1 cytotox inconclusive, KB-V1 MDR tox inconclusive
CCn1c(=NC(=O)CS(=O)(=O)c2ccc(C)cc2)sc2cccc(OC)c21	Nrf2 block 23µM
O=C(Nc1ccccc1)c1cnc(-c2ccccc2)nc1-c1ccccc1	Nrf2 block inconclusive, KB-V1 MDR tox 10µM
COc1c(O)ccc(/C=N\NC(=O)c2ccc3c(c2)OCO3)c1[N+](=O)[O-]	Nrf2 block 11.6µM
CC(=O)N1CCCN(S(=O)(=O)c2ccc3c(c2)c(=O)n(C)c(=O)n3C)CC1	none (no result: A549 tox, KB-3-1 cytotox, Nrf2 block, KB-V1 MDR tox, Giardia kill)
CCCCCCCCN1C(=O)[C@@H](CC(=O)N2CCSCC2)C[C@@]2(C(=O)OC)C1=C[C@H](C(C)C)O[C@@H]2C1CC1	none (no result: A549 tox, KB-3-1 cytotox, Nrf2 block, KB-V1 MDR tox, Giardia kill)
c1ccc(CN2CCN(c3nc(NCc4ccco4)c4ccccc4n3)CC2)cc1	A549 tox inconclusive, KB-3-1 cytotox inconclusive, Nrf2 block 23µM, KB-V1 MDR tox 3.7µM
c1ccc(Cc2nnc3sc(C4COc5ccccc5O4)nn23)cc1 (centres undefined)	KB-V1 MDR tox 15µM
C[C@]12c3[nH]c4ccccc4c3CCN1C(=O)C(CC(=O)NCC13CC4CC(CC(C4)C1)C3)C[C@@H]2C(=O)N1CCCCC1 (some centres undefined)	Nrf2 block 16µM
CC1(C(=O)Nc2cccnc2)Cc2c(-c3ccc4c(c3)OCO4)ccnc2O1 (centres undefined)	KB-3-1 cytotox 15µM, KB-V1 MDR tox inconclusive (no result: A549 tox, Nrf2 block, Giardia kill)
COc1cc(-c2n[nH]c(=S)n2-c2cc(C(F)(F)F)ccc2Cl)cc(OC)c1OC	KB-V1 MDR tox 13µM
COc1ccc(C(C)NC(=O)c2cccc([N+](=O)[O-])c2)cc1OC (centres undefined)	KB-V1 MDR tox 16µM
Cc1ccc(-c2nnc3ccccc3c2C(=O)Nc2ccc(C)c(F)c2)cc1	none (no result: Giardia kill)
